Sampled rows, rich in hits. Any-hit rate of the full collection: about 3.9%.
BoNT F protease: inhibitors of Botulinum neurotoxin F light chain protease; Multiplex microsphere protease cleavage assay, flow cytometry; inhibition, % at 10 µM; actives 0.22% (n = 360,000); in the data active = inhibition above about 35%, passing the limit was not always enough; inconclusive = no clear call, values can overlap the other calls; also: plate controls were buffer without enzyme for full effect and enzyme alone for no effect
3CLpro inhibitor: SARS-CoV 3CLpro protease inhibition; P0C6X7; recombinant SARS-CoV 3CLpro, quenched FRET peptide cleavage; inhibition, % at 6 µM; actives 0.14% (n = 290,000); in the data active = inhibition above about 12%
Anthrax LF prot: anthrax lethal factor protease inhibition; multiplex microsphere protease cleavage assay, LF; actives 0.12% (n = 360,000); P15917; inhibition, % at 10 µM; also: plate controls were buffer without enzyme for full effect and enzyme alone for no effect
DUSP3 inh: blocks human VHR1 dual specificity phosphatase. inhibition, % at 13.3 µM. actives 0.52% (n = 290,000). P51452. recombinant VHR phosphatase, pNPP absorbance; in the data active = inhibition above about 50%
Target sequence (P51452 whole entry, looked up): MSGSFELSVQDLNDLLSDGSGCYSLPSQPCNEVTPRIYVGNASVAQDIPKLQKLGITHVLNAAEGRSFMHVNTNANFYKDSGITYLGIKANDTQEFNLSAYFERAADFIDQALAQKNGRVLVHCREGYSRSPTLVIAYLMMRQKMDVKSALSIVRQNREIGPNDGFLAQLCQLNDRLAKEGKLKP
Autofluor counter: counter-screen for toxin protease inhibitors: compound fluorescence. fluorescence intensity (test concentration not listed). compound autofluorescence counterscreen, microsphere flow cytometry; active compounds read high. actives 3.1% (n = 360,000); in the data active = fluorescence intensity above about 16000; inconclusive = no clear call, values can overlap the other calls
BoNT-A LC inh2: inhibitors of Botulinum neurotoxin A light chain protease; multiplex microsphere protease substrate cleavage, flow cytometry; inhibition, % at 10 µM; actives 0.17% (n = 360,000); also: plate controls were buffer without enzyme for full effect and enzyme alone for no effect
Starred values were filed as active, the others as inactive; ? = inconclusive; . = no result shown. Rule as the data show it, unless noted: active = inhibition above about 30%; inconclusive = no clear call, values can overlap the other calls; inactive = below that.

SMILES | BoNT F protease | 3CLpro inhibitor | Anthrax LF prot | DUSP3 inh | Autofluor counter | BoNT-A LC inh2
COc1ccc(-c2c3c(=O)n(C)c(=O)n(C)c3cn2C2CCCCC2)cc1 | -8 | -4 | -11 | 33 | 5969 | -1
NS(=O)(=O)c1ccc(CCNC(=O)COC(=O)C2COc3ccccc3O2)cc1 (configuration not stated) | -6 | . | -9 | . | 3882 | 0
COCCCNC(=O)c1cc(C)nc2ccc(F)cc12 | 2 | 3 | -5 | 10 | 21925* | 1
CCc1ccc(NC(=O)NCc2ccc3c(c2)OCO3)cc1 | 12 | 0 | 0 | 19 | 4859 | 5
CCCC1CCC(C2=N/C(=C\c3ccc(OC)c(OC)c3)C(=O)O2)CC1 (configuration not stated) | -2 | -3 | -1 | 2 | 22779* | 0
O=C(Nc1ccc(Cl)cc1)C(c1ccccc1)N(CCO)CCO (configuration not stated) | -6 | 0 | -3 | 11 | 20747* | -4
CC(=O)Nc1ccc(S(=O)(=O)Nc2cc(S(=O)(=O)N3CCCCC3)ccc2O)cc1 | -18 | . | -7 | . | 7072 | -3
Clc1cccc(CNc2ccn3nc(-c4cccc(Cl)c4)cc3n2)c1 | -1 | . | -4 | . | 3039 | 0
COC(=O)c1cc(C(=O)Nc2ccc(S(N)(=O)=O)cc2)cc([N+](=O)[O-])c1 | -3 | -2 | -5 | -22 | 4621 | 0
Cc1nn(C)cc1CNC(=O)c1ccc(Br)o1 | -1 | -4 | 0 | 22 | 20359* | -1
CCCC(C(=O)NC1CCCC1)N(C(=O)Cn1nnc(-c2ccc(C)o2)n1)C1CCCC1 (configuration not stated) | -6 | 5 | -1 | 9 | 25114* | -4
Cc1nn(Cc2cccc(C(=O)NC(C)c3ccc(C(C)(C)C)cc3)c2)c(C)c1[N+](=O)[O-] (configuration not stated) | -13 | 7 | -4 | 15 | 10254 | -1
COC(=O)c1c(NS(=O)(=O)c2cccs2)sc2c1CCCC2 | -7 | 2 | -5 | -10 | 25083* | -4
Cc1cc(N2CCOCC2)nc2ccc(NC(=O)CCC(=O)N3CCCCC3)cc12 | -2 | 1 | -3 | 32 | 23643* | -1
COc1ccccc1N1CCN(C2CCCN(C(=O)CCn3cncn3)C2)CC1 (configuration not stated) | 1 | -3 | -7 | 57* | 4325 | 1
Cc1cc(Nc2ccccc2N2CCOCC2)n2ncnc2n1 | -1 | -2 | -2 | 39 | 16563* | 0
CCOC(=O)C1CCCN(CC(O)COc2ccccc2C(C)=O)C1 (configuration not stated) | -1 | -2 | -6 | 8 | 22881* | 0
CC(=NCc1cccnc1)c1c(O)n(-c2ccccc2C)c(=O)[nH]c1=O | -5 | 6 | 2 | 20 | 20266* | -2
COc1ccc(Cc2nnc(NC(=O)C(C)(C)C)s2)cc1 | 3 | 6 | -10 | 15 | 4268 | 0
Cc1ccccc1OCC(=O)NCCNC(=O)c1ccccn1 | -4 | -8 | 1 | 54* | 5325 | 0
COc1ccc(S(=O)(=O)N2CC(=O)Nc3ccccc32)cc1 | -1 | -2 | -30 | 15 | 3035 | -6
O=C(Nc1cccc(Cl)c1)N1CCSc2cc(Cl)ccc21 | 3 | 1 | -6 | 4 | 19711* | 1
CCOC(=O)c1ccc(NC(=S)NCCCN2CCCCC2)cc1 | 0 | 1 | 0 | 22 | 22858* | ?
COc1ccccc1OCc1cc(C(=O)N(C)CCC2CCCCO2)no1 (configuration not stated) | -8 | -8 | 3 | 14 | 6174 | 0
CCSc1nnc(NC(=O)c2cccnc2)s1 | 13 | -6 | -5 | 5 | 19138* | 10
SMILES | BoNT F protease | 3CLpro inhibitor | Anthrax LF prot | DUSP3 inh | Autofluor counter | BoNT-A LC inh2
COC(=O)CSc1nc(C)c(C(C)=O)cc1C#N | 4 | -2 | 0 | 19 | 20891* | ?
Nc1nc(N)c2c(ccc3c2ccn3Cc2cccc([N+](=O)[O-])c2)n1 | -14 | . | -7 | . | 5513 | 0
COc1ccc(-c2nc(C#N)c(N3CCCCC3)o2)cc1 | 1 | 5 | 8 | . | 3499 | 1
CCCCNC(=S)N/N=C1\C(=O)c2cccc3cccc1c23 | 8 | 7 | 7 | 12 | 20454* | 7
CCOc1ccccc1CNC(=O)c1ccc(NC(=O)C2=C(C)OCCS2)cc1 | 0 | -1 | 2 | 40 | 4842 | 1
COC(=O)Cn1c(CN2CCN(C(=O)c3ccco3)CC2)nc2c1c(=O)n(C)c(=O)n2C | 8 | -3 | 0 | 6 | 4037 | 4
CSc1ccc(C(=O)C2CCCN(Cc3cccnc3)C2)cc1 (configuration not stated) | -9 | 5 | -1 | 58* | 5824 | -1
O=c1[nH]c(-c2ccccc2)ncc1Oc1ccccc1 | ? | . | -16 | . | 3208 | -4
COc1ccc(C(=O)N2CCN(c3nnnn3-c3ccccc3)CC2)cc1OC | -1 | 4 | -1 | 7 | 23177* | 0
CCn1c2ccccc2c2cc(NC(=O)CSc3nnc(-c4ccc(OC)c(OC)c4)n3N)ccc21 | -20 | -1 | 12 | 23 | ? | 3
Cc1ccc(C)c(NC(=S)N2CCCC2)c1 | 6 | 1 | 3 | 36 | 6101 | 0
CCC(C)(O)c1[nH]c2ccc(C(=O)OC)cc2c1C (configuration not stated) | 5 | -2 | 10 | 13 | 3996 | 0
O=C(N/C(=C\c1ccc(F)cc1)C(=O)N1CCOCC1)c1ccccc1 | 3 | 5 | -2 | 22 | 4611 | -1
Cc1cc(OCC(=O)NNC(=S)NC(=O)c2ccc(Br)o2)ccc1Cl | -6 | 0 | -2 | 6 | 5288 | -2
CN(C)c1nc2c(c(N)nn2-c2ccc(Cl)cc2)c(=O)o1 | 4 | 2 | 1 | 14 | 19528* | ?
Cc1ccc(OCc2nc(-c3cccs3)no2)c([N+](=O)[O-])c1 | 0 | 1 | -2 | 26 | 3838 | 0
Cc1ccc(C(=O)Oc2coc(CSc3nnc(NC(=O)C4CC4)s3)cc2=O)cc1 | 0 | 0 | -1 | 25 | 2590 | 30*
CCc1ccc(C(=O)COC(=O)c2ccc(-c3nnc(-c4ccccc4)o3)cc2)cc1 | -4 | 1 | -1 | 33 | 24076* | -2
COc1ccc2cc(C(=O)NCc3ccccc3CN3CCCC3)ccc2c1 | -4 | . | 3 | . | 5344 | -1
C=CCn1c(C)cc(C(=O)CSc2nnc3n(CCC)c(=O)c4ccccc4n23)c1C | -2 | . | -3 | . | 4688 | -1
O=C(Oc1ccc(-c2ccccc2)cc1)N1CCOCC1 | -2 | 1 | 0 | -6 | 21166* | ?
Cc1cc(C)n(-c2nc3ccccc3nc2N2CCN(S(=O)(=O)c3ccc(F)c(C)c3)CC2)n1 | 12 | 0 | 11 | -8 | 7375 | 24
Cc1cc(NC(=O)c2ccc(NC(=O)CC(C)C)cc2)no1 | 9 | -1 | -4 | 39 | 19975* | 5
O=C(c1cc(-c2cccnc2)nc2ccccc12)N1CCC2(CC1)OCCO2 | -2 | 5 | -10 | 23 | 19594* | 2

Bioassay records: PubChem, several laboratories
